Measured values reported in the supplement of paper PMC13380429.

Key:
[1] = tested on: Vero E6 infected with SARS-CoV-2; assay: morphology score (similarity to uninfected cells); higher = more like uninfected cells; conditions: 24 h
[2] = tested on: Vero E6 infected with SARS-CoV-2; assay: SARS-CoV-2 infection rate relative to infected DMSO; higher = more infection, active = 60 or less; conditions: 24 h

Structure (SMILES) | morphology score [1] | SARS-CoV-2 infection rate [2]
CC1Oc2cc(cnc2N)-c2c(nn(C)c2C#N)CN(C)C(=O)c2ccc(F)cc21 (stereo not given) (0.833333 µM) | 0.32 | 81.5% (inactive)
N=C(NCc1ccc(Cl)cc1)SCCCc1c[nH]cn1 [clobenpropit] (10 µM) | 0.14 | 104% (inactive)
CC(=O)OCC(=O)[C@H]1CC[C@H]2[C@@H]3CCC4=CC(=O)CC[C@]4(C)[C@H]3CC[C@]12C [deoxycorticosterone-acetate] (10 µM) | -0.0375 | 102% (inactive)
O=c1c2ccccc2[se]n1-c1ccccc1 [Ebselen] (10 µM) | 0.34 | 84.5% (inactive)
CCCOc1ccc(C(=O)OCCN(CC)CC)cc1N [proxymetacaine] (10 µM) | -0.0115 | 108% (inactive)
CCCCCCCCN=c1ccn(CCCCCCCCCCn2ccc(=NCCCCCCCC)cc2)cc1 [octenidine] (0.833333 µM) | -0.0145 | 108% (inactive)
CN(C)c1nc(N(C)C)nc(N(C)C)n1 [altretamine] (10 µM) | -0.171 | 114% (inactive)
C=CC(N)CCC(=O)O (stereo not given) [vigabatrin] (10 µM) | 0.188 | 99.5% (inactive)
N#Cc1ccc(Cn2cncc2CN2CCN(c3cccc(Cl)c3)C(=O)C2)cc1 (10 µM) | 0.276 | 95% (inactive)
Cc1sc(C)c(C(=O)NC2(c3ccc(C(=O)O)cc3)CC2)c1Cc1ccc(C(F)(F)F)cc1 (10 µM) | 0.187 | 108% (inactive)
Cc1cccc(Oc2nc3c(C)cccn3c(=O)c2/C=C(\C#N)c2nc3ccccc3s2)c1 (10 µM) | 0.0471 | 106% (inactive)
O=C(CNC(=O)c1cccc(C(F)(F)F)c1)N[C@@H]1CCN(Cc2ccc(Cl)cc2)C1 [teijin-compound-1] (10 µM) | -0.116 | 103% (inactive)
COc1cc([C@@H]2c3cc4c(cc3[C@@H](O[C@@H]3O[C@@H]5CO[C@@H](C)O[C@H]5[C@H](O)[C@H]3O)[C@H]3COC(=O)[C@H]23)OCO4)cc(OC)c1O [etoposide] (10 µM) | -0.114 | 104% (inactive)
COc1ccc(C2CNC(=O)NC2)cc1O[C@H]1C[C@@H]2CC[C@H]1C2 [atizoram] (10 µM) | 0.369 | 93.5% (inactive)
Cc1nc(Nc2ncc(C(=O)Nc3c(C)cccc3Cl)s2)cc(N2CCN(CCO)CC2)n1 [dasatinib] (0.833333 µM) | -0.0371 | 95.5% (inactive)
CC(=O)N[C@H](Cc1ccc2ccccc2c1)C(=O)N[C@H](Cc1ccc(Cl)cc1)C(=O)N[C@H](Cc1cccnc1)C(=O)N[C@@H](CO)C(=O)N[C@@H](Cc1ccc(NC(=O)[C@@H]2CC(=O)NC(=O)N2)cc1)C(=O)N[C@H](Cc1ccc(NC(N)=O)cc1)C(=O)N[C@@H](CC(C)C)C(=O)N[C@@H](CCCCNC(C)C)C(=O)N1CCC[C@H]1C(=O)N[C@H](C)C(N)=O [degarelix] (10 µM) | -0.277 | 115% (inactive)
C=CC(=O)Nc1cccc(Nc2nc(Nc3ccc(NC4CN(CCF)C4)cc3OC)ncc2C(F)(F)F)c1 (0.833333 µM) | -0.356 | 118% (inactive)
N[C@@H](Cc1c[nH]c2ccc(O)cc12)C(=O)O [5-hydroxytryptophan] (10 µM) | 0.197 | 104% (inactive)
CCOC(=O)c1ccc(N(C)c2csc(-c3ccccc3)n2)cc1 [neuropathiazol] (10 µM) | -0.0531 | 110% (inactive)
CCN(CC)CCOC(=O)c1ccc(N)cc1 [procaine] (10 µM) | -0.107 | 115% (inactive)
COc1cc2c(NC3CCN(C(C)C)CC3)nc(C3CCCCC3)nc2cc1OCCCN1CCCC1 (10 µM) | 0.297 | 22.5% (active)
O=C1NC(=O)/C(=C/c2ccc3c(c2)OC(F)(F)O3)S1 (10 µM) | -0.0969 | 106% (inactive)
O=C1C[C@@]2(C(=O)N1)C(=O)N(Cc1ccc(Br)cc1F)C(=O)c1cccn12 [ranirestat] (10 µM) | 0.148 | 94.5% (inactive)
O=C(/C=C/c1c(C(=O)O)[nH]c2cc(Cl)cc(Cl)c12)Nc1ccccc1 [gavestinel] (10 µM) | 0.121 | 108% (inactive)
Cn1cc(C2=C(c3cn(CCCSC(=N)N)c4ccccc34)C(=O)NC2=O)c2ccccc21 [bisindolylmaleimide-IX] (0.833333 µM) | 0.0892 | 91% (inactive)
